Measured values reported in PubChem BioAssay AID485297 (National Center for Advancing Translational Sciences (NCATS), 2010).
Out of some 320,000 compounds screened, about 9,100 (2.8%) were called active. Not shown: some 3% with an inconclusive outcome. Shown is part of a subset that was picked to be rich in actives. Entries that show only a call come without a potency. A number with no mark means an inactive call. Calls follow the shape of the dose curve; as a rule, active = well fitted activation curve with a large enough effect; inconclusive = small, poorly fitted or top-dose-only effect; inactive = no such curve, though single readings can be large or run the other way.

Assay: qHTS Assay for Rab9 Promoter Activators; also: nearly all actives have a fitted effect of over 60% in size
Details: Huh7 Rab9 promoter-luciferase reporter, luminescence, 24 h; series mostly up to 9.22 µM
Method in brief: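 Luminescence read-out: Huh7 cells stably expressing Rab9-luciferase, treated 24 h with compound at 37 °C, then lysed with luciferase reagent for 10 min at ambient before reading.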
Potency is read from the fitted curve at half-maximal effect.

Compound	Potency	activation, negative = inhibition
CCCc1nc2ccccc2c(=O)n1NC(=O)c1c(O)c2ccccc2[nH]c1=O	inactive	
Cc1nc(NC(=O)c2ccc3c(c2)OCCO3)ccc1Br	0.562 µM (active)	
Cc1cc(-c2n[nH]c(=S)n2/N=C/C(Br)=C/c2ccccc2)n[nH]1	inactive	
COc1ccc(-c2c(-c3cc(OC)cc(OC)c3)n(C)c3ccc(-c4ccn[nH]4)cc23)cc1	inactive	
COc1ccccc1-n1ccnc1SCC(=O)NC(C)(C)C	inactive	
COc1ccc(C(=O)CSc2nc(C)cc(C)n2)cc1[N+](=O)[O-]	inactive	
CCOc1c(Nc2cccc(Cl)c2)c(=O)c1=O	inactive	
S=c1[nH]nc(-c2cccnc2)n1/N=C/C(Cl)=C\c1ccccc1	3.16 µM (active)	
CCOC(=O)CSc1nnc(-c2ccc([N+](=O)[O-])cc2)o1	inactive	
COc1cc(OC)cc(C(=O)NNC(=O)CCOc2ccccc2OC)c1	inactive	
Cc1cccc(Nc2nc(-c3ccccc3)cs2)n1	3.98 µM (active)	
S=C(Nc1cccnc1)Nc1ccccn1		-1.03% [at 1.84 µM]
COc1ccc(NC(=O)CSc2nc3ccccc3c(=O)n2C)cc1	inactive	
CCN(CC(=O)Nc1ccccc1OC)C(=O)CC1CC2CCC1C2 (configuration not stated)	inactive	
CC(=O)Nc1ccc(Nc2cc(C)nc(Nc3ccc(NC(C)=O)cc3)n2)cc1	inactive	
O=C(CSc1nnc(N2CCOCC2)n1-c1cccc(F)c1)N1CCN(c2ccccn2)CC1	inactive	
O=C(Nc1ccc(F)cc1)c1cc2c(s1)CCCC2	1.26 µM (active)	
CC1CCCC(C)N1/N=C/c1ccccc1OC(F)F (configuration not stated)	inactive	
CN(Cc1ccc(F)cc1)C(=O)COc1ccc2ccccc2c1	inactive	
Clc1ccc(-c2cc(-c3ccccn3)on2)c(Cl)c1	0.1 µM (active)	
O=C(c1ccccc1)N1CCN(C(=O)N2CCCCC2)CC1	inactive	
CCc1nnc(NC(=O)C2CCN(C(=O)c3ccccc3C)CC2)s1	inactive	
CCn1cnc2scc(-c3ccc(C)c(C)c3)c2c1=O	inactive	
CCn1c(=N)n(CC(=O)c2cccc(OC)c2)c2ccccc21	3.16 µM (active)	

Compound	Potency	activation, negative = inhibition
CCC1(CC)NC(=O)N(CC(=O)OCC(=O)c2cc(C)c(C)cc2C)C1=O	inactive	
COC(=O)c1cc(Oc2ccc(S(=O)(=O)N3CCOCC3)cc2[N+](=O)[O-])cc(C(=O)OC)c1	inactive	
Cc1nn(C(C)C(=O)N2CCOCC2)c(=O)c2nn(-c3ccccc3)c(C)c12 (configuration not stated)	inactive	
CC1CCCCC12NC(=O)N(CC(=O)Nc1ccc(S(=O)(=O)Nc3ncccn3)cc1)C2=O (configuration not stated)	inactive	
O=C(Nc1ccc(Cl)cc1)OCc1cc(-c2ccccc2)on1	inactive	
CN(CC(=O)Nc1ccc(F)cc1)CC(=O)N1CCCCC1	inactive	
O=C(C1CCC1)N1CCN(S(=O)(=O)c2ccc([N+](=O)[O-])cc2)CC1	inactive	
Cc1nnc(SCc2nc3ccccc3nc2C)s1	inactive	
O=C(COC(=O)c1cccc(Cl)c1)NC1CCCCCCC1	inactive	
COc1ccc(NC(=O)CC2COc3ccccc3O2)c(OC)c1 (configuration not stated)	inactive	
COc1cccc(CNC(=O)COC(=O)CN2C(=O)NC3(CCCCC3C)C2=O)c1 (configuration not stated)	inactive	
O=C(CN1CCCCC1)NC(=O)Nc1ccccc1F	inactive	
COc1ccc(/C=C(\C#N)C(=O)NCCCn2ccnc2)cc1	inactive	
CC(=O)N1CCOc2ccc(S(=O)(=O)N3CCC(C(=O)Nc4ccccc4F)CC3)cc21	inactive	
Cc1c(C(=O)Nc2ccccc2)sc2nc3n(c(=O)c12)CCCCC3	2.51 µM (active)	
O=[N+]([O-])c1ccccc1SNc1ccccn1	inactive	
O=C(Nc1ccccc1)N1CCC(C(=O)N2CCN(Cc3ccccc3)CC2)CC1	inactive	
CCOc1ccc(NC(=S)N2CCC(NC(=O)c3ccccc3)CC2)cc1	inactive	
Cn1sc(NC(=O)c2ccccc2)nc1=O	inactive	
N#Cc1nc(Cc2ccccc2)oc1NCCc1ccccc1	3.16 µM (active)	
COc1ccc(OCC(=O)Nc2nnc(-c3ccco3)s2)cc1	inactive	
CSc1nc2ccc(NC(=O)c3c(F)cccc3F)cc2s1	3.55 µM (active)	
CC(C)c1ccc(S(=O)(=O)N2CCN(C(C)C(=O)NC3CCCC3)CC2)cc1 (configuration not stated)	inactive	
O=C(Nc1ccc2c(c1)OCCO2)C1CCCC1	inactive	

Compound	Potency	activation, negative = inhibition
COc1ccccc1OCC(=O)OCc1cc(-c2ccco2)on1	inactive	
Cc1cccc(-n2cnc(C(=O)NNC(=S)Nc3ccccc3)c2)n1	inactive	
Cc1nc2ccccc2cc1C(=O)N/N=C/c1ccc([N+](=O)[O-])cc1	inactive	
CC(C)CN(Cc1c(O)ccc2c(=O)c(-c3ccccc3)coc12)CC(C)C	inactive	
COCCCNc1nc2c(-c3cccc(C)c3)nnn2c2ccc(Cl)cc12	inactive	
O=C(O)CCCCc1nc2ccccc2s1	inactive	
CCCCN(C(=O)C1=NN(c2cc(C)ccc2C)C(=O)CC1)c1c(N)n(CCC)c(=O)[nH]c1=O	inactive	
COc1ccc(C(=O)Cc2cnn(-c3ccccc3)c2)c(O)c1	3.16 µM (active)	
C/C(=N\NC(=O)c1nc(C)cc(C)n1)c1ccccc1	1.78 µM (active)	
O=C(NCC1CCCO1)c1cc2c(s1)CCCC2 (configuration not stated)	2.51 µM (active)	
O=C(COC(=O)CNC(=O)c1ccccc1F)NCC(F)(F)F	inactive	
O=C(c1cc(-c2ccc(O)cc2)on1)N1CCOCC1	1.12 µM (active)	
Cc1ccc(Nc2nc(N)nc(CSc3nnc(C)s3)n2)cc1	4.47 µM (active)	
S=C(NNC(=S)NC1CC2CCC1C2)NC1CC2C=CC1C2 (configuration not stated)	inactive	
COc1ccc(OCc2cccc(C(=O)N3CCCC3)c2)cc1	0.398 µM (active)	
COc1ccc(C)cc1NC(=O)c1cc(-c2ccccc2)nc2c1cnn2C(C)C	inactive	
O=c1cc(CCl)nc2scc(-c3ccccc3)n12	inactive	
Cc1noc(C)c1C(=O)Nc1ccccn1	inactive	
COc1ccc(C(=O)/C=C/Nc2ccccn2)cc1	0.1 µM (active)	
COc1ccccc1-c1cc(C(=O)N2CCCCC2)no1	3.55 µM (active)	
Cc1cc(C)nc(N2CCC(C(=O)Nc3ccc4c(c3)OCCO4)CC2)n1	inactive	
Cc1ccc(OCC(=O)Nc2ccccc2C(=O)NC2CC2)cc1	inactive	
O=C(Nc1cc(C(F)(F)F)ccc1Cl)C(=O)N1CCCCC1	inactive	
O=C(c1cc(-c2ccc(O)cc2)on1)N1CCCc2ccccc21	inactive	
